Results filed as inconclusive are left out. The source made the active and inactive calls. Rule for the calls: active = hit-call score of the fitted dose curve at least 0.9, where 1 is the maximum; inconclusive = response in the unintended direction; inactive = score below 0.9.

Sequence of human Matrix Metalloproteinase-1 (MMP1), MMP1 (gene 4312) (P03956 whole entry, looked up): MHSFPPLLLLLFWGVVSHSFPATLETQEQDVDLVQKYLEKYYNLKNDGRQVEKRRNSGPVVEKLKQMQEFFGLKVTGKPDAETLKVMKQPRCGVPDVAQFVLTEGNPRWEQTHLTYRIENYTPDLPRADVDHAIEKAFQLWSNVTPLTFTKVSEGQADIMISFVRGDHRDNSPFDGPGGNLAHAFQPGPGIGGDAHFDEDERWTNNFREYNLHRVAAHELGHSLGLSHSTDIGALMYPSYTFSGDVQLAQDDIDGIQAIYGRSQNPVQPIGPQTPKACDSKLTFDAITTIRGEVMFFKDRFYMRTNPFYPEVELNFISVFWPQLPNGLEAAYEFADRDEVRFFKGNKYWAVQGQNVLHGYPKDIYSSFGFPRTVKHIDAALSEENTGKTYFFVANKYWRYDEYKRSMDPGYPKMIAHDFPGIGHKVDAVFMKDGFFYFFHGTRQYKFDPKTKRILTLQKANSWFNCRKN

This assay concerns the target human Matrix Metalloproteinase-1 (MMP1), MMP1 (gene 4312) (UniProt P03956). In words: NVS_ENZ_hMMP1: NovaScreen (NVS) Enzymatic Assay for human Matrix Metalloproteinase-1 (MMP1) (AID 2283181). The protocol:
NVS_ENZ_hMMP1 is a biochemical, single-readout assay that uses extracted gene-proteins in a cell-free assay. Measurements were taken 1 hour after chemical dosing in a 96-well plate.NVS_ENZ_hMMP1 is one of one assay component(s) measured or calculated from the NVS_ENZ_hMMP1 assay. It is designed to make measurements of enzyme activity, a form of enzyme reporter, as detected with fluorescence intensity signals by Fluorescence technology.Data from the assay component NVS_ENZ_hMMP1 was analyzed into 1 assay endpoint. This assay endpoint, NVS_ENZ_hMMP1, was analyzed in the positive analysis fitting direction relative to DMSO as the negative control and baseline of activity. Using a type of enzyme reporter, loss-of-signal activity can be used to understand changes in the enzymatic activity as they relate to the gene MMP1. Furthermore, this assay endpoint can be referred to as a primary readout, because this assay has produced multiple assay endpoints where this one serves a enzymatic activity function. To generalize the intended target to other relatable targets, this assay endpoint is annotated to the protease intended target family, where the subfamily is matrix metalloproteinase.
Binding assays used specific radioligands (tritiated, iodinated) with non-radioactive competitive displacement ligands in agonist or antagonist protocols (as indicated) and various reference compounds and inhibitors to titrate specific binding to receptors and transporters. Most enzyme assays (CYPs, kinases, phosphatases, proteases, HDACs) used recombinant protein and specific substrates (fluorescence mostly, some colorimetric and radioactive) and inhibitors, followed by a biochemical separation of substrate and product. All assays for the biochemical HTS were initially run in duplicate at a single concentration (10 uM for CYP450 assays and 25 uM for all others). Assay-chemical combinations meeting a pre-defined threshold (e.g., 30% inhibition and other criteria defined below) were then run in singleton concentration-response format with maximum concentration of 20 uM for CYPs and 50 uM for all others. Each assay was run with positive and negative controls, and concurrent controls on every plate. The follow-up (secondary) screen tested active chemical-pairs in concentration series, as well as a few additional assays not tested in the primary screen, some selected negative inactives, and several cases re-run in the concentration series for confirmatory purposes.
Consider `O=P(OC(CCl)CCl)(OC(CCl)CCl)OC(CCl)CCl`, for which the call was inactive.
Take `c1ccc2n[nH]nc2c1`: the outcome was inactive.
In the case of `COc1ccc2sc(C(=O)Nc3nnn[nH]3)c(OC(C)C)c2c1`, the compound was classed as inactive.
On the same count and under the same terms, to `CC(=O)NC1(c2cccc(F)c2)CCN(CC[C@@]2(c3ccc(Cl)c(Cl)c3)CN(c3ccccc3)C(=O)CO2)CC1` belongs “inactive”.
Take `O=C(O)CCN(C1(C(=O)NO)CCCC1)S(=O)(=O)c1ccc(Oc2ccc(F)cc2)cc1`: the AC50 (in general, the midpoint of the concentration-response curve, whichever way the signal moves) is 3.49 µM (active).
Take `CCCCCCCCCCCCCCCCOS(=O)(=O)O`: the AC50 is 4.54 µM (active).
Turning to `CC(C)(O)c1coc(S(=O)(=O)NC(=O)Nc2c3c(cc4c2CCC4)CCC3)c1`, the result was inactive.
As for `NCCO`, the outcome was inactive.
For the compound `CC(=O)OC1CC(C)OC(C)O1` (stereo not given), the call was inactive.
Turning to `COC(=O)c1ccccc1O`, the result was inactive.
For `COCCOCCOC`, the compound was called inactive.
Regarding `O=C(O)c1cccc(C(=O)O)c1`, the half-maximal activity concentration (AC50) is 13 µM (active).
As for `CCc1cc(SCc2sc(-c3ccc(C(F)(F)F)cc3)nc2CN2CCN(c3ccc(OC)cc3)CC2)ccc1OCC(=O)O`, the AC50 is 1.06 µM (active).
Turning to `CN(C)C(=O)C1(N2CCCCC2)CCN(CC[C@@]2(c3ccc(Cl)c(Cl)c3)CN(C(=O)c3ccccc3)CCO2)CC1`, the AC50 was 17.1 µM (active).
In the case of `CCCCC(CC)COC(=O)CC(C(=O)OCC(CC)CCCC)S(=O)(=O)O` (stereo not given), the compound was classed as inactive.
As to `Cc1cc(=O)[nH]c(=S)[nH]1`, the result was inactive.
`Cc1c(C)c2c(c(C)c1O)CCC(C)(COc1ccc(CC3SC(=O)NC3=O)cc1)O2` (stereo not given): the AC50 is 6.75 µM (active).
Turning to `CC(=O)O[C@]1(C(C)=O)CC[C@H]2[C@@H]3C=C(Cl)C4=CC(=O)[C@@H]5C[C@@H]5[C@]4(C)[C@H]3CC[C@@]21C`, the compound was called inactive.
For the compound `NC(=O)c1nc(-c2cccc(-c3cc(F)ccc3OCC(F)(F)C(F)(F)F)c2)n[nH]1`, the AC50 was 1.27 µM (active).
On to `FC(F)(F)C(F)(F)C(F)(F)C(F)(F)C(F)(F)C(F)(F)CCI`, for which the compound was called inactive.
With `CCCCCCCCOC(=O)c1cc(O)c(O)c(O)c1`, the AC50 was 13.9 µM (active).
Still for that read-out and setting: the figure for `CC(C)c1cccc(C(C)C)c1NC(=O)NS(=O)(=O)c1cc(C(C)(C)O)co1` is 37.1 µM (active); for `O=C(NO)C1(NS(=O)(=O)c2ccc(Oc3ccc(F)cc3)cc2)CCOCC1` it is 17.9 µM (active).
Turning to `COc1ccc([N+](=O)[O-])cc1N`, the AC50 was 10.8 µM (active).
With `C=CCOC(Cn1ccnc1)c1ccc(Cl)cc1Cl` (stereo not given), the AC50 was 14 µM (active).
With `CCN(Cc1cccc(S(=O)(=O)O)c1)c1ccc(C(=C2C=CC(=[N+](CC)Cc3cccc(S(=O)(=O)O)c3)C=C2)c2ccccc2S(=O)(=O)[O-])cc1`, the outcome was inactive.
Turning to `O=C1c2c(O)cccc2Cc2cccc(O)c21`, the AC50 was 15.7 µM (active).
Regarding `Clc1cc(Cl)c(Cl)cc1Cl`, the result was inactive.
For `Cn1cnc2c1c(=O)[nH]c(=O)n2C`, the compound was classed as inactive.
For the compound `CCN(CC)CCOc1ccc(C(=C(Cl)c2ccccc2)c2ccccc2)cc1`, the compound was classed as inactive.
For `CO[C@@H]1COCC[C@@H]1N[C@@H]1CC[C@@](C(=O)N2CCc3ncc(C(F)(F)F)cc3C2)(C(C)C)C1`, the call was inactive.
As to `c1ccc(C(O[C@@H]2CCCN(CCc3ccc4c(c3)OCO4)C2)c2ccccc2)cc1`, the AC50 is 8.81 µM (active).
For the compound `CN(C)c1ccc(N=NS(=O)(=O)O)cc1`, the result was inactive.
For `CCN(Cc1cccnc1)C(=O)c1cccc(Cl)c1[C@]1(C)C(=O)N(Cc2ccc(OC)cc2OC)c2ccc(Cl)cc21`, the AC50 is 9.73 µM (active).
For the compound `S=C(S)NCCNC(=S)S.[Mn+2].[S-]C([S-])=NCCN=C([S-])[S-].[Zn+2]`, the compound was called inactive.
On to `CCCCc1nc2cccnc2n1Cc1ccc(-c2ccccc2-c2nnn[nH]2)cc1`, for which the AC50 was 2.25 µM (active).
`CC(=O)S[C@H](C(=O)N[C@H]1Cc2ccccc2[C@H]2CCC[C@@H](C(=O)O)N2C1=O)C(C)C`: the call was inactive.
In the case of `CCC(C)c1ccccc1O` (stereo not given), the AC50 was 11.9 µM (active).
Take `Nc1ccc(C(=O)O)cc1`: the call was inactive.
On to `O=C(N[C@@H](Cc1ccccc1)[C@@H](O)C(=O)N1C[C@@H](O)[C@@H](O)C1)c1cc2cc(Cl)ccc2[nH]1`, for which the compound was called inactive.

Values taken from PubChem BioAssay (EPA / NIEHS).
